Reference: PubChem BioAssay (NCI)
Compounds without any hit were thinned out: in the full panel of roughly 83,000, 20% have a hit.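 How to read the values: 0–100, growth inhibition (40 = 60% inhibited); 0, no net growth; -100 to 0, cell death (-40 = 40% of starting cells died; -100 = all dead).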 Unmarked numbers belong to inactive results. Calls of active or inactive are those of the source. The calls were made as follows: active = growth percent below 10; inactive = the rest.

The molecules below were run on DU-145 prostate (assay: NCI-60 one-dose screen, 48 h (100 = growth as untreated, 0 = no growth, -100 = all killed)). Conditions: 10 µM unless noted.

SMILES | growth
C=C1CCC2C3(C)COC(c4cc(F)cc(F)c4)OC3CCC2(C)C1CC(O)C1=CCOC1=O (stereo not drawn) | 72.9%
CC(=O)Nc1ccc(C(=O)NC(=S)Nc2ccc(S(N)(=O)=O)cc2)cc1 | 105%
COc1cc(C2CC(c3cc(OC)c(OC)c(OC)c3)=Nc3c(N)nc(N)nc3N2)ccc1Oc1nc(NCCO)nc(N2CCOCC2)n1 (stereo not drawn) | 114%
CC1=C(C(=O)c2ccccc2)C(c2cccc(Cl)c2Cl)n2c(nc3ccccc32)N1 (stereo not drawn) | 58.1%
CN1CCc2c(sc3ncnc(N/N=C/c4ccc(Cl)cc4Cl)c23)C1 | 36.1%
O=C(COc1ccc(NC(=O)Nc2ccc(Cl)c(Cl)c2)cc1)N=Nc1c(O)[nH]c2ccc(Br)cc12 | -30.1% (active)
Cn1cc(NC(=O)c2cc(NC(=O)c3ccc(C#Cc4ccccc4)cc3)cn2C)cc1C(=O)NCCCN1CCOCC1 | 56.4%
COCOc1cc2oc(C(=O)N[C@@H](Cc3ccccc3)C(O)C(=O)NCc3ccccc3)c(C)c(=O)c2cc1OCOC (stereo partly drawn) | 52.8%
Cc1ccc(C(=O)CSc2nc3ccc(C)cc3c(=O)n2-c2ccc(F)cc2)cc1 | 80.9%
CC(C)c1ccc2c(N)c(C(=O)Nc3ccc(C(F)(F)F)cn3)sc2n1 | 63.8%
CN(C)CCn1c2ccccc2c2nc3ccc([N+](=O)[O-])cc3nc21 | 7.7% (active)
COc1cc2c(c(OC)c1OC)C(=O)CC(c1cccc(NC(=O)c3cc(NC(=O)[C@H](CO)NC(=O)OC(C)(C)C)ccc3Cl)c1)O2 (stereo partly drawn) | 27.5%
Cc1cccc(NC(=O)[C@]23CCC(C)(C)CC2C2=CCC4[C@@]5(C)C[C@@H](O)[C@H](O)[C@@](C)(CO)C5CC[C@@]4(C)[C@]2(C)CC3)c1 (stereo partly drawn) | 32.2%
CC(=O)Nc1ccc(-n2cnc3ccc(-c4ccc(O)cc4)cc32)cc1 | 44.7%
NC(=S)Nc1cccc(NC(N)=S)c1 | 101%
O=C(/C=C/c1ccc(O)c(O)c1)NC1CCOC1O (stereo not drawn) | 108%
CCN1C(=O)/C(=N\N=C(/C)c2ccc3c(c2)Nc2ccccc2S3)c2cc(Cl)ccc21 | 71.8%

SMILES | growth
S=C(NCCc1ccccc1)Nc1ccc(OCc2nc3ccccc3[nH]2)cc1 | 110%
COc1ccc(-c2nc(SC(C)C)nc(NCCc3c[nH]c4ccccc34)c2C#N)cc1 | 54%
S=C(Nc1ccccc1)Nc1ccc(OCc2nc3ccccc3[nH]2)cc1 | 43.8%
CC1(C)CC[C@]2(C(=O)Nc3ccc(Br)cc3)CC[C@]3(C)C(=CCC4[C@@]5(C)C[C@@H](O)[C@H](O)[C@@](C)(CO)C5CC[C@]43C)C2C1 (stereo partly drawn) | 21.5%
CC12CC[C@@H]3[C@]4(C)COC(c5c(F)cccc5F)O[C@@H]4CC[C@@]3(C)[C@@H]1CC(C1=CCOC1=O)O2 (stereo partly drawn) | 76.6%
Cc1ccc(Cc2cnc(NC(=O)c3ccc(/C=C4\SC(=S)N(C)C4=O)cc3)s2)cc1 | 26.1%
CC(=O)Nc1ccc(-n2cnc3cc(-c4ccc(O)cc4)ccc32)cc1C(F)(F)F | 23%
Cn1cc(NC(=O)c2cc(NC(=O)c3ccc(/C=C/c4ccccc4)cc3)cn2C)cc1C(=O)NCCCN1CCOCC1 | 44.4%
CN(C)CCCNC(=O)c1cc(NC(=O)c2cc(NC(=O)c3ccc(/C=C/c4ccccc4)cc3)cn2C)cn1C | 57.1%
CC(=O)OC[C@@]1(C)C2CC[C@]3(C)C(CC=C4C5CC(C)(C)CC[C@]5(C(=O)Nc5ccc(Br)cc5)CC[C@]43C)[C@@]2(C)C[C@@H](OC(C)=O)[C@@H]1OC(C)=O (stereo partly drawn) | 49%
COc1ccc(NC(=O)Cn2c(O)c(N=Nc3ccc(S(N)(=O)=O)cc3)c3ccccc32)cc1 | 82.4%
S=C(Nc1ccc(OCc2nc3ccccc3[nH]2)cc1)NC1CCCCC1 | 98.4%
Cc1ccc(NC(=O)[C@]23CCC(C)(C)CC2C2=CCC4[C@@]5(C)C[C@@H](O)[C@H](O)[C@@](C)(CO)C5CC[C@@]4(C)[C@]2(C)CC3)cc1 (stereo partly drawn) | 45.6%
O=S(=O)(Nc1cccc(-n2cnc3cc(-c4ccc(O)cc4)ccc32)c1)C1CC1 | 27.5%
Cn1cc(-c2nnc(N)nc2-c2c[nH]c3ccccc23)c2cccnc21 | 76.9%
CN(C)c1ccnc(CNCCSC2(c3ccc(C(F)(F)F)cc3)c3ccccc3CCc3ccccc32)c1 | -3.51% (active)
